# Screens deposited in PubChem by National Center for Advancing Translational Sciences (NCATS).
# The sample as a whole holds a higher share of hits than the screen did.
# Cycloheximide cs: counter-screen hit for Shiga toxin inhibitors, cycloheximide | cell reporter, cycloheximide protein synthesis inhibition counterscreen | max response, % | actives 12% (n = 300,000) | AID 2314; in the data active means max response mostly above about 13%, no sharp cut-off; inactive means mostly below about 14%; further: read at 38.3 µM for the half of the compounds with a filed dose; 0% is about no effect
# NS1 function inh: blocks influenza NS1 protein function | Potency, µM (series often up to 46.1 µM), without a hit: at the highest dose activity, positive = more growth | actives 0.4% (n = 270,000) | AID 2326; calls by dose curve; further: potency means the concentration at half of the fitted maximal effect; actives are rising curves; nearly all actives have a fitted effect of over 50% in size
#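 Recovery from NS1-induced slow growth read by OD600 in budding yeast switched to galactose assay medium (pH 6.0, -URA) at 1:100 dilution. Compound 23 nl per well; the matching strain lacking NS1 serves as control.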
# LmPK inh: inhibitors of Leishmania mexicana pyruvate kinase. purified LmPK, Kinase-Glo ATP luminescence, 1 h. Potency, µM (doses to about 57.5 µM), for inactives: at the top dose activity change, negative = inhibition, hits mostly inhibitors. actives 0.37% (n = 290,000); further: potency means the concentration at half of the fitted maximal effect; on the % scale 0 is the no-effect control and ±100 the full control effect
# Target sequence (Q27686 whole entry, looked up): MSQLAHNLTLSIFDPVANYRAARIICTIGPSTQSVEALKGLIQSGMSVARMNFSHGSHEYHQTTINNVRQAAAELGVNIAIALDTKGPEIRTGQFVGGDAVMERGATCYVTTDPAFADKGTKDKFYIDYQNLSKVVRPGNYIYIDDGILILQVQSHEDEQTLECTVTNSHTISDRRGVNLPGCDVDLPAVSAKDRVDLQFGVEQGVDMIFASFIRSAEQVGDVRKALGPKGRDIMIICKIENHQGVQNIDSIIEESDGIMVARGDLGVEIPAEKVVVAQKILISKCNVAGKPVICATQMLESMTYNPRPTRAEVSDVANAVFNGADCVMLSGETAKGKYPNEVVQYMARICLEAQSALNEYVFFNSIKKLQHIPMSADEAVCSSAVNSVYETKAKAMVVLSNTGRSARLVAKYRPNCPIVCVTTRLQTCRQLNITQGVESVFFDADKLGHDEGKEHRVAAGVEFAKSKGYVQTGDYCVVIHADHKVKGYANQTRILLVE
#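 Purified LmPK (0.1 nM) with 0.5 mM PEP and 0.1 mM ADP in imidazole buffer pH 7.2 with MgCl2/KCl, 1 h at room temperature. ATP formed was read by luciferase luminescence and normalized to no-enzyme and uninhibited controls.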
# SARS PLpro yeast: blocks SARS-CoV papain-like protease in a yeast assay | S. cerevisiae expressing SARS-CoV PLpro, growth rescue | actives 0.19% (n = 330,000) | Potency, µM (highest dose often 32.9 µM), inactives show at the top dose activity, positive = growth rescue, actives largely listed as activators; calls by dose curve; further: potency means the concentration at half of the fitted maximal effect; 0% is about no effect; nearly all actives have a fitted effect of over 55% in size
# Shiga toxin inh: blocks Shiga toxin action in Vero cells. Vero cells, Shiga toxin protein synthesis inhibition reporter. actives 9.2% (n = 290,000). inhibition, % at 38.7 µM; in the data active means inhibition mostly above about 28%, no sharp cut-off; inactive means mostly below about 43%; further: 0% is about no effect
# TbPYK inhibitor: inhibitors of Trypanosoma brucei pyruvate kinase | Q57TT1 | TbPYK enzyme, Kinase-Glo Plus ATP luminescence, 45 min | Potency, µM (top dose mostly 76.8 µM), without a hit: top-dose activity, negative = inhibition, hits mostly inhibitors | actives 0.12% (n = 410,000) | AID 624173; further: potency means the concentration at half of the fitted maximal effect; on the % scale 0 is the no-effect control and ±100 the full control effect; nearly all actives have a fitted effect of over 50% in size
#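 Glycolytic pyruvate kinase of T. brucei was incubated with substrate, test compound and 130 uM ADP for 45 minutes at room temperature. Luminescent Kinase-Glo Plus signal was measured after 10 minutes.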
# Starred values were filed as active, the others as inactive; ? = inconclusive; . = not tested or not shown; + = active, no number; [ ] = remark or other dose. Unless noted, the call rests on the fitted dose curve; in most records, active means well fitted curve in the direction sought with a large enough effect; inconclusive means small, poorly fitted or top-dose-only effect, or another doubt; inactive means no such curve, though single readings can be large; an effect the other way counts as inactive or inconclusive.
SMILES,Cycloheximide cs,NS1 function inh,LmPK inh,SARS PLpro yeast,Shiga toxin inh,TbPYK inhibitor
CC(=O)c1ccc(NC(=O)c2noc3c2CCC3)cc1,10.0,.,0.8%,0.6%,63.9*,-2.9%
CSc1nc(O)c(C(c2ccc(F)cc2)c2c(O)nc(SC)[nH]c2=O)c(=O)[nH]1,.,.,.,.,.,-4.5%
c1ccc2c3c([nH]c2c1)-c1[nH]ncc1CC3,13.9,-122.9%,4.1%,-1.4%,52.8,-10.7%
CCOC(=O)c1ccc(N2C(=O)CC(C)(CC)CC2=O)cc1,-3.6,?,1.1%,0.3%,-6.0,4.0%
O=C(CSc1ccccc1)NCCc1ccc(F)cc1,28.6*,1.0%,7.7%,5.2%,.,4.4%
COC(=O)c1cccc(NC(=O)CCc2ccccc2)c1,57.6*,-5.8%,-5.5%,15.4%,57.5*,-15.5%
CCCn1nc(NC(=O)c2ccco2)c2cc3ccccc3nc21,3.5,-6.3%,0.2%,-2.2%,19.4,2.1%
Cn1cc(C(=O)N/N=C/C(Br)=C\c2ccccc2)ccc1=O,-1.4,24.8%,-10.0%,-10.2%,-4.1,2.0%
CC1(C)NC(=O)N(CCCCOc2ccc(Br)cc2Cl)C1=O,4.5,-68.7%,8.4%,-11.5%,12.5,-11.2%
O=C(Nc1ccnn1C1CCN(C2CCCC2)CC1)c1ccccc1,-1.7,7.9%,0.2%,25.7%,5.1,-0.6%
COc1ccc(OCc2cc(C(=O)N3CCSCC3)no2)c(Cl)c1,67.3*,-18.1%,-0.8%,-6.2%,143.4*,10.7%
Clc1ccc(-c2csc(N3CCC(c4ccccc4)C3)n2)cc1 (configuration not stated),18.8,7.9%,2.5%,1.0%,94.9*,-1.3%
Cc1nc(C)c(-c2ccc(SCc3ccccc3C)nn2)s1,44.7*,0.0%,8.3%,-10.9%,33.7*,-5.1%
Cc1ccc(-c2csc(/C(C#N)=C(\O)CCl)n2)cc1,32.5*,.,1.5%,-1.6%,93.3*,-14.0%
Cn1cccc1/C=C1\SC(=O)N(c2ccc(O)cc2)C1=O,38.7*,.,-2.3%,25.5%,32.6*,3.2%
Nc1nc(Nc2ccc(Cl)cc2)nc2ccccc12,30.5*,-27.5%,17.8µM*,-33.7%,26.7,4.8%
O=C(NNc1nc2ccc(F)cc2s1)c1cccc(F)c1,42.0*,.,2.4%,-2.4%,85.0*,-31.1%
COc1cccc(CN2CC(C(=O)NCCOc3ccccc3F)CCC2=O)c1 (configuration not stated),7.5,-9.9%,0.3%,1.6%,0.7,21.5%
O=C(N/N=C/c1ccco1)c1ccc(OCc2ccccc2)cc1,11.1*,-6.2%,2.2%,-0.3%,0.8,-1.4%
COc1ccc(C(=O)Nc2ccccc2C(=O)O)cc1Cl,27.4*,-13.9%,?,-11.8%,65.6*,-4.0%
COc1ccc(COc2cccc(C=O)c2)cc1,.,.,.,5.3%,.,3.4%
CC(=O)CC1c2cc(F)ccc2C=C(c2ccsc2)N1c1ccc(-c2ccc(C(N)=O)cc2)cc1 (configuration not stated),.,.,.,.,.,-0.7%
COc1cccc(/C(C)=N/NC(=O)c2cc(-c3cccnc3)nc3ccccc23)c1,0.9,-3.9%,4.3%,18.1%,-10.4,8.4%
O=C(Cc1c[nH]c2ccccc12)NCc1ccc2c(c1)OCO2,18.7*,0.4%,3.8%,1.8%,16.0,2.4%
Cc1nc2ccc(NC(=S)NCc3ccccc3)cc2nc1C,26.7*,-5.7%,0.5%,0.4%,34.8,-1.0%
SMILES,Cycloheximide cs,NS1 function inh,LmPK inh,SARS PLpro yeast,Shiga toxin inh,TbPYK inhibitor
O=C1c2ccccc2C(=O)N1c1ccccc1,.,.,.,.,.,-0.2%
CC(C)(C)C(=O)O/N=C(\N)COc1cccc(Cl)c1,44.0*,-71.9%,-1.7%,-15.7%,99.4*,-15.4%
CC(C)(C)C(=O)COC(=O)c1ccc(N)c([N+](=O)[O-])c1,43.2*,.,-21.5%,-1.8%,83.4*,-5.4%
O=C(N/N=C/c1ccc(F)cc1)c1cc(-c2ccc3c(c2)OCO3)n[nH]1,15.4,5.3%,-0.8%,-1.4%,24.5,4.0%
O=C(Cn1cnc2c(NCc3ccccc3)ncnc21)NCc1nc2ccccc2[nH]1,.,.,.,8.5%,.,-0.7%
Cc1ccc(Cl)cc1-c1cc(C(=O)N2CCN(c3ccncc3)CC2)[nH]n1,.,.,.,.,.,-2.0%
O=C(N/N=C\C=C\c1ccco1)c1cc(-c2ccc3ccccc3c2)n[nH]1,23.8*,15.4%,1.0%,-2.3%,+,-4.1%
Cc1nn(Cc2ccccc2)c(C)c1NC(=O)c1cc(-c2ccco2)on1,0.8,-5.4%,4.1%,4.8%,26.8,-7.6%
O=C(N/N=C/c1ccccn1)c1cccs1,37.8*,.,-5.2%,-9.2%,75.5*,0.0%
N/C(CCS(=O)(=O)c1ccc(Cl)cc1)=N\OC(=O)c1ccc(Cl)cc1,-2.2,10.1%,-1.9%,0.3%,-7.0,1.2%
COC(=O)Cc1ccc(NC(=S)NCC(C)C)cc1,16.2*,1.2%,-9.3%,6.4%,11.0,-9.7%
CCc1ccccc1NS(=O)(=O)Cc1ccccc1,9.2,-9.3%,0.3%,2.7%,-8.1,-5.3%
COC(=O)c1ccc(Cn2nnc3sc4c(c3c2=O)CCCC4)cc1,.,.,.,.,.,-7.0%
COc1ccc(-c2nc(CS(=O)CC(=O)NC3CCCC3)c(C)o2)cc1OC (configuration not stated),12.3,26.2%,2.2%,4.2%,11.9,-4.2%
CCc1ccc(NC(=O)c2n[nH]c(=O)c3ccccc23)cc1,36.0*,-0.5%,5.4%,-0.5%,79.4*,-8.7%
O=C(NCCc1nc(-c2ccccc2)no1)c1ccco1,.,.,.,.,.,12.1%
Clc1ccccc1CSc1cc2c(nn1)-c1ccccc1CC2,42.2*,-2.8%,1.6%,-14.6%,165.2*,2.8%
Cc1ccc2oc(=O)n(CCCOc3ccccc3)c2c1,34.9*,-48.5%,3.2%,-5.1%,103.6*,-12.3%
CC1Cc2cc(S(=O)(=O)N3CCC(C(=O)Nc4ccccn4)CC3)ccc2N1C(=O)C1CCC1 (configuration not stated),-3.6,-11.8%,-2.6%,-0.6%,-8.0,-4.4%
Cc1ccc2nc(N/C(=N/S(=O)(=O)c3ccc(F)cc3)c3ccccc3)sc2c1,48.1*,3.3%,-9.5%,-8.7%,131.6*,0.0%
O=C(CCc1ccccc1)Nc1nccs1,20.3*,8.3%,7.2%,1.9%,.,6.2%
C/C(=N\Nc1nncc2ccccc12)c1ccc(O)cc1,28.0*,22.1%,-5.2%,9.1%,53.9*,-0.2%
CCOC(=O)[C@]12CCCC=C1N(Cc1ccco1)C(=O)[C@H](CC(=O)N1CCCCC1)C2,.,.,.,.,.,-2.8%
Cc1ccccc1S(=O)(=O)N(C)C[C@H]1OCc2cn(nn2)CCCC(=O)N([C@H](C)CO)C[C@@H]1C,.,.,.,.,.,8.2%
